The results in this text go back to PubChem BioAssay (NCI).

Structures are written as SMILES. The panel holds about 83,000 compounds, 20% with a hit somewhere; the sample as a whole holds those more often.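 Growth was measured after 48 h exposure to one concentration of compound in 96-well plates. Values under 10 count as active.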 Unmarked numbers belong to inactive results. Active and inactive are the calls of the source.

Among the test systems are SK-MEL-2 melanoma; EKVX NSCLC; SN12C renal; UO-31 renal; TK-10 renal; ACHN renal; CAKI-1 renal; A498 renal; CCRF-CEM leukemia; MOLT-4 leukemia.
Experiment in all cases: NCI-60 one-dose screen, 48 h (100 = growth as untreated, 0 = no growth, -100 = all killed)
Conditions in all cases: 10 µM unless noted

For `C=C1CCC2C(C)(CO)C(O)CCC2(C)C1C/C=C1/C(=O)OCC1O/C=C/c1ccccc1` (stereo not given), the growth in the test with SK-MEL-2 melanoma is 72.7%; in the test with EKVX NSCLC, 103%; in the test on SN12C renal it was 73.8%; in the test on UO-31 renal it was 69.1%; with TK-10 renal, 119%; in the test on ACHN renal, 87.2%. Also, the growth in the test on CAKI-1 renal is 77.1%; in the test with A498 renal it was 86.4%; with CCRF-CEM leukemia, 10.7%; in the test on MOLT-4 leukemia it was 21.2%.

With `CC(=O)Oc1csc(N(C(C)=O)c2cccc(C(F)(F)F)c2)n1`, the growth in the test with SK-MEL-2 melanoma was 96.7%; in the test with EKVX NSCLC it was 46.1%; in the test on SN12C renal it was 89.6%; in the test on UO-31 renal, 91%; in the test with TK-10 renal it was 108%; in the test on ACHN renal it was 102%. The growth in the test with CAKI-1 renal was 98.4%; in the test with A498 renal, 85.2%; with CCRF-CEM leukemia it was 60.9%; with MOLT-4 leukemia it was 104%.

For the molecule `COc1ccc(-n2c(=S)sc3c(Cl)nc(C)nc32)c(OC)c1`, the growth was 23.2% with SK-MEL-2 melanoma; 49.3% in the test with EKVX NSCLC; 27% in the test with SN12C renal; -36.2% (active) in the test on UO-31 renal; 45.7% with TK-10 renal; 56.8% with ACHN renal. For the same molecule, the growth in the test on CAKI-1 renal was -41.8% (active); in the test on A498 renal, 110%; in the test on CCRF-CEM leukemia it was -1.34% (active); in the test on MOLT-4 leukemia, -1.97% (active).

Take `O=S(=O)(NCCCNc1nccc(-n2ccc3cccnc32)n1)c1ccc(Br)cc1`: the growth is 108% in the test on SK-MEL-2 melanoma; 93% in the test on EKVX NSCLC; 102% in the test on SN12C renal; 107% with UO-31 renal; 121% in the test on TK-10 renal; 108% in the test with ACHN renal. The growth in the test on CAKI-1 renal was 94.2%; with A498 renal, 102%; with CCRF-CEM leukemia, 102%; in the test with MOLT-4 leukemia, 100%.

As for `S=c1[nH]nc(-c2cc3ccc2CCc2ccc(cc2)CC3)n1-c1ccccc1`, the growth is 105% in the test on SK-MEL-2 melanoma; 93.4% in the test on EKVX NSCLC; 91.4% in the test with SN12C renal; 92.9% in the test with UO-31 renal; -61.5% (active) with TK-10 renal; 100% with ACHN renal. Besides, the growth in the test on CAKI-1 renal is 87.2%; with A498 renal, 90.2%; in the test on CCRF-CEM leukemia, 95.8%; with MOLT-4 leukemia, 92.7%.

With `O=c1cc(Cc2ccc([N+](=O)[O-])cc2)[nH]c(=O)[nH]1`, the growth is 94.6% in the test with SK-MEL-2 melanoma; 115% in the test on EKVX NSCLC; 98.4% in the test on SN12C renal; 67% with UO-31 renal; 97.9% with TK-10 renal; 98.1% in the test with ACHN renal. For the same molecule, the growth is 110% in the test on CAKI-1 renal, 110% in the test on A498 renal, 91.1% with CCRF-CEM leukemia and 94.9% in the test with MOLT-4 leukemia.

With `CC(C)(C)n1cc(-c2ccnc(NCCCNS(=O)(=O)c3ccc(Cl)cc3)c2)c(-c2cccc(O)c2)n1`, the growth in the test with SK-MEL-2 melanoma was -64% (active); with EKVX NSCLC it was 20.5%; in the test on SN12C renal, 18.1%; in the test on UO-31 renal it was 11%; in the test on TK-10 renal it was 43.7%; in the test on ACHN renal, 8.91% (active). The growth with CAKI-1 renal was 19.2%; in the test on A498 renal, -8.44% (active); with CCRF-CEM leukemia, 8.5% (active); with MOLT-4 leukemia it was -17.3% (active).

In the case of `N=C(N)c1ccc(-c2cc(Cl)cc(Cl)c2)cn1`, the growth is 101% in the test on SK-MEL-2 melanoma; 80.4% in the test with EKVX NSCLC; 91.6% in the test on SN12C renal; 70.2% with UO-31 renal; 115% in the test with TK-10 renal; 91.3% in the test with ACHN renal. In addition, the growth in the test with CAKI-1 renal was 68.4%; in the test on A498 renal, 73.1%; in the test with CCRF-CEM leukemia it was 8.61% (active); in the test with MOLT-4 leukemia it was 89.1%.

Take `Cn1ccc(Nc2nccc(Oc3ccc(C(=O)Nc4cccc(F)c4)c(Cl)c3)n2)c1`: the growth in the test with SK-MEL-2 melanoma was 58%; in the test with EKVX NSCLC it was 47.1%; in the test with SN12C renal it was 73.4%; in the test on UO-31 renal it was 62.6%; in the test on TK-10 renal, 54.4%; in the test with ACHN renal, 44.7%. For the same molecule, the growth in the test on CAKI-1 renal is 69.6%; with A498 renal it was 46.9%; in the test with CCRF-CEM leukemia it was 58.4%; in the test on MOLT-4 leukemia, 83.3%.

As to `Cc1nn(-c2ccc([N+](=O)[O-])cc2)c2ncnc(NCCc3ccccc3)c12`, the growth in the test with SK-MEL-2 melanoma was 110%; with EKVX NSCLC it was 52.6%; in the test with SN12C renal, 102%; in the test with UO-31 renal it was 79.7%; in the test on TK-10 renal, 108%; with ACHN renal it was 99.8%. In addition, the growth with CAKI-1 renal was 87.2%; with A498 renal, 81.7%; with CCRF-CEM leukemia, 100%; with MOLT-4 leukemia, 64.7%.

In the case of `NC(=O)c1c(NC(=S)Nc2ccc(OC(F)(F)F)cc2)sc2c1CCC1(C2)OCCO1`, the growth was 93.9% in the test with SK-MEL-2 melanoma; 93.1% in the test with EKVX NSCLC; 95.4% with SN12C renal; 88% with UO-31 renal; 106% with TK-10 renal; 99.9% in the test with ACHN renal. The growth in the test with CAKI-1 renal is 93.6%; in the test with A498 renal, 90.4%; in the test on CCRF-CEM leukemia, 93.8%; with MOLT-4 leukemia, 87.3%.

In the case of `COc1ccc(/C=C2/C(=O)NC(SCC(=O)N3CCN(c4cc5c(cc4F)c(=O)c(C(=O)O)cn5C4CC4)CC3)=NC2N)cc1OC` (stereo not given), the growth is 111% in the test with SK-MEL-2 melanoma; 87.6% in the test with EKVX NSCLC; 104% with SN12C renal; 86.9% in the test on UO-31 renal; 112% in the test on TK-10 renal; 104% in the test with ACHN renal. For the same molecule, the growth is 94.5% with CAKI-1 renal, 107% with A498 renal, 99.4% with CCRF-CEM leukemia and 109% in the test on MOLT-4 leukemia.

In the case of `CCN(CC)CCCNc1nccc2ccc(Cl)cc12`, the growth with SK-MEL-2 melanoma is 114%; in the test on EKVX NSCLC, 103%; with SN12C renal, 99.6%; in the test with UO-31 renal, 94.7%; with TK-10 renal, 99.8%; in the test with ACHN renal it was 112%. Further, the growth in the test with CAKI-1 renal is 108%; in the test on A498 renal, 97.9%; in the test on CCRF-CEM leukemia, 93.1%; in the test on MOLT-4 leukemia it was 103%.

As for `O=C(CSc1nc2ccccc2[nH]1)c1ccc(N2CCOCC2)cc1`, the growth in the test on SK-MEL-2 melanoma is 113%; in the test with EKVX NSCLC, 80.4%; in the test on SN12C renal it was 105%; in the test with UO-31 renal, 85.5%; in the test on TK-10 renal it was 118%; in the test with ACHN renal it was 105%. Further, the growth in the test with CAKI-1 renal is 99%; with A498 renal, 85.8%; with CCRF-CEM leukemia, 103%; in the test on MOLT-4 leukemia, 135%.
